Screens deposited in PubChem by The Scripps Research Institute Molecular Screening Center.
TTR transcr act – TTR transcription activators in neuroblastoma reporter cells, primary screen, cell-based, luminescence, SH-SY5Y, TTR promoter Gaussia luciferase. AID 1117267, 2014. activation, % at 16.7 µM. hit rate 1.3% among 92,000. 100% = recombinant luciferase protein wells;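 active = activation above the mean of all tested compounds plus 3 SD, cut at about 9.5% in these data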;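 also: cells exposed to compounds for one day before reading; 0% = median of all test compound wells on the plate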
TTR inh HuH7 – TTR promoter reporter inhibitors in hepatoma cells, counter-screen for TTR transcription activator project, cell-based, luminescence, HuH7 hepatoma; shares compounds with TTR transcr act; HuH7 TTR promoter-Gaussia luciferase reporter; inhibition, % at 16.7 µM; hit rate 4% among 1,100; AID 1117279, 2014;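 active = average inhibition above the solvent-only control wells' mean plus 3 SD, cut at about 15% in these data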;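 also: 0% = cells with DMSO only and 100% = cells with inhibitor control FD; inhibitors lower well luminescence so higher value means more inhibition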
TTR act confirm – TTR transcription activators, retest, confirmation, cell-based, luminescence, SH-SY5Y, triplicate. SHSY5Y TTR promoter Gaussia luciferase; 100% = purified Lucia enzyme wells, no cells. 1,100 tested, under 10 active. activation, % at 16.7 µM. shares compounds with TTR transcr act;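 active = mean activation above a set limit taken from the earlier primary screen, cut at about 11% in these data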;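 also: 0% = DMSO-treated cells and 100% = recombinant Lucia luciferase without cells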
* = called active by the depositor. The sample as a whole holds a higher share of hits than the screen did.

SMILES | TTR transcr act | others
CC1=NN(CCc2ccccn2)C(=O)CC1 | -1
Cc1ccc(OCC(=O)N(Cc2ccccc2)c2c(N)n(Cc3ccccc3)c(=O)[nH]c2=O)c(C)c1 | 0
O=C(C[C@H]1C[C@H]2c3cc(NC(=O)CC4CC4)ccc3O[C@H]2[C@H](CO)O1)NCc1ccccc1F | -1
CCc1cccc(C)c1NC(=O)CN1C(=O)NC(CCc2ccccc2)C1=O (stereo not given) | 15* | TTR inh HuH7=-2;TTR act confirm=-1
CCCNC(=O)N(C)C[C@@H]1Oc2cc(Br)ccc2S(=O)(=O)N([C@@H](C)CO)C[C@H]1C | 3
COc1cccc(C2c3c(ncn(-c4ccccc4)c3=N)Oc3ccc4ccccc4c32)c1 (stereo not given) | 0
O=C(Nc1ccc(F)cc1)c1ccccc1 | -1
CCOc1ccc(S(=O)(=O)N2CCN(C(=O)Cc3ccc(S(=O)(=O)N4CCOCC4)s3)CC2)cc1 | 3
Cc1nc2ccccc2n1-c1ccccc1 | 0
Cc1ccc(S(=O)(=O)N(C)C)cc1NC(=O)C1CCCC1 | 11* | TTR inh HuH7=-16;TTR act confirm=-1
Cc1cccc(C(C)C)c1NC(=O)C1CCN(S(=O)(=O)c2ccccc2)CC1 | -3
Cc1cccc(C)c1NC(=O)COC(=O)c1cc(=O)[nH]c2ccccc12 | -2
C[C@@H](NC(=O)c1nc[nH]c1C(=O)NCC(=O)OC(C)(C)C)c1ccccc1 | 4
O=C(NCCN1CCN(C(=O)c2cccc(Br)c2)CC1)C(=O)Nc1ccc(Br)cc1 | -4
COc1ccc(S(=O)(=O)n2c(N)nc3ccccc32)cc1 | -1
Clc1ccc(C#Cc2cccnc2)cc1 | 2
CC(Oc1ccccc1)C(=O)N1CCN=C1SCc1ccccc1 (stereo not given) | 12* | TTR inh HuH7=29*;TTR act confirm=-2
Cc1cc(C(=O)N2CCc3ccccc32)n(-c2ccccc2)n1 | 10* | TTR inh HuH7=21*;TTR act confirm=11*
O=C(Nc1ccccc1Oc1ccccc1)NC1CCCCN(Cc2ccc(Cl)cc2)C1=O (stereo not given) | 2
Cc1ccc(C(=O)CN2C(=O)NC3(CCc4ccccc43)C2=O)s1 (stereo not given) | -2
CCc1nnc(NC(=O)c2cccc(S(=O)(=O)N3CCN(C(C)=O)CC3)c2)s1 | -1
COc1ccc(CN2C(=O)CCC2(C)c2nnnn2-c2ccc3c(c2)OCCO3)cc1OC (stereo not given) | -1
Cc1nc2c(C)cccc2c2c1COC2 | -1
Cc1cn([C@H]2C[C@H](O)[C@@H](/C=C/C(=O)NCCc3cccnc3)O2)c(=O)[nH]c1=O | 2
CC[C@H]1/C(=C/c2ccccc2)N2C(=O)C[C@H](c3ccccc3)N=C2N1C | 3
SMILES | TTR transcr act | others
Cc1ccccc1CN1C(=O)C(O)(CC(=O)c2ccncc2)c2ccccc21 (stereo not given) | -3
Cc1c(Br)ccc(NC(=O)c2ccccc2[N+](=O)[O-])c1C | 0
O=c1[nH]n(CCO)c(=O)c2cccnc12 | 1
O=C(O)c1cccc(S(=O)(=O)Nc2ccc(N3CCCCC3)cc2)c1 | 2
O=C(c1ccco1)N1CCN(C(c2ccc(F)cc2)c2nnnn2CC2CCCO2)CC1 (stereo not given) | 11* | TTR inh HuH7=-6;TTR act confirm=0
COc1cc(Br)c(C(C)NC(=O)c2cccc(Br)c2)cc1OC (stereo not given) | -1
CCNC(=S)N/N=C(\C)c1cccc([N+](=O)[O-])c1 | 4
COc1cccc(CSc2nc3cc4c(cc3cc2C)OCCO4)c1 | 18* | TTR inh HuH7=-11;TTR act confirm=0
O=C1C=CC(O)C2(CO)OC12 (stereo not given) | -3
COP(=O)(CC(=O)C(Cc1ccccc1)NC(=O)OC(C)(C)C)OC (stereo not given) | 1
O=C(c1ccccc1)c1ccc(C(=O)N2CCOCC2)cc1 | 7
N#Cc1cccc(NC(=O)CN2NS(=O)(=O)c3ccccc3C2=O)c1 | 11* | TTR inh HuH7=-12;TTR act confirm=-1
O=S(=O)(Nc1nc(-c2ccccc2)cs1)c1cc(Cl)ccc1Cl | 2
Cn1ccsc1=NC(=O)c1ccccc1F | 0
Cc1cccc(C(=O)N/C(=C\c2ccc(C)o2)C(=O)O)c1 | 0
Cc1cc(C)c(S(=O)(=O)Nc2nccs2)c(C)c1 | 0
CCN(CC(=O)NC(C)C)Cc1nc2sc3c(c2c(=O)[nH]1)CCC3 | 13* | TTR inh HuH7=-20;TTR act confirm=-1
CCC(C)(C)n1nnnc1C(c1ccc(C)cc1)N1CCN(C(=O)c2ccco2)CC1 (stereo not given) | 0
c1cncc(CNc2nc(N3CCOCC3)nc(N3CCOCC3)n2)c1 | 1
COc1cccc(NC(=O)CCC2CCN(C(=O)C(OC)c3ccccc3)CC2)c1 (stereo not given) | 0
Cc1ccc2cccc(OCC(=O)N(C)CC(=O)Nc3ccc(F)cc3)c2n1 | 4
CCOc1c2ccc(C(=O)NCCc3ccc(C)cc3)cc2nn1CC | -3
CCc1ccccc1NC(=O)C1CCCN(c2ncccn2)C1 (stereo not given) | 12* | TTR inh HuH7=-10;TTR act confirm=1
CCOC(=O)C(C(=O)OCC)N(C#N)c1nc(OC)nc(N(C)C)n1 | 3
O=C(COC(=O)c1ccccc1Br)Nc1cc(S(=O)(=O)N2CCOCC2)ccc1N1CCCC1 | -1
SMILES | TTR transcr act | others
CCN1CCN(CC(=O)Nc2cccc(C)c2C)C(=O)C1=O | 2
O=C(NCCc1ccccc1)OCc1cn(-c2ccccc2Cl)nn1 | -2
COc1ccc(C2CC(c3ccccc3)=NN2C(=O)CCC(=O)O)cc1 (stereo not given) | 1
O=C(N/N=C/c1cccnc1)c1ccco1 | 2
C=CCOc1ccc(/C=C2\SC(=S)N(C(C(=O)O)c3ccccc3)C2=O)cc1 (stereo not given) | 0
COC(=O)c1cnc(N2CCCN(S(=O)(=O)c3ccc(C(F)(F)F)cc3)CC2)nc1C(F)(F)F | 5
O=C(Oc1ccc(C(=S)N2CCOCC2)cc1)c1cccc(Cl)c1 | 0
COc1ccc(C(c2c(NC(=O)c3ccco3)sc(C)c2C)N2CCOCC2)cc1 (stereo not given) | 14* | TTR inh HuH7=0;TTR act confirm=0
COc1ccc(S(=O)(=O)N2Cc3ccccc3CC2C(=O)Nc2ccc(O)cc2)cc1OC (stereo not given) | 1
O=C(NCc1ccccc1)NC12CC3CC(CC(C3)C1)C2 | 5
O=C(CSc1cc(Cl)ccc1Cl)N/N=C/c1ccc[nH]1 | -2
O=C(c1ccccc1)c1ccc(OCCn2cnc3ccccc3c2=O)cc1 | 0
